In PubChem BioAssay (NCI):
About 83,000 compounds went through this panel and 20% of them were active in at least one assay; those are over-represented in the sample as a whole.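 Negative percent growth values reflect cell death: -40 means 40% of the cells present at the start died, and -100 means all died.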 Active and inactive are the calls of the source. The calls were made as follows: active = growth percent below 10; inactive = the rest.

Columns and labels:
Test in all cases: NCI-60 one-dose screen, 48 h (100 = growth as untreated, 0 = no growth, -100 = all killed)
SK-MEL-2 melanoma = details: 10 µM
EKVX NSCLC = details: 10 µM
SN12C renal = details: 10 µM
UO-31 renal = details: 10 µM
TK-10 renal = details: 10 µM unless noted
ACHN renal = details: 10 µM
CAKI-1 renal = details: 10 µM
A498 renal = details: 10 µM
CCRF-CEM leukemia = details: 10 µM
MOLT-4 leukemia = details: 10 µM

Measured: growth

O=C1Cc2cc(O)ccc2O1
inactive: SK-MEL-2 melanoma 101% | EKVX NSCLC 104% | SN12C renal 102% | UO-31 renal 83.7% | TK-10 renal 115% | ACHN renal 105% | CAKI-1 renal 103% | A498 renal 92.7% | CCRF-CEM leukemia 94% | MOLT-4 leukemia 91.2%

COc1ccc(OC)c(/C=C2\CCc3ccccc3C2=O)c1
inactive: SK-MEL-2 melanoma 43.1% | EKVX NSCLC 50% | SN12C renal 61.7% | UO-31 renal 61.1% | TK-10 renal 89.5% | ACHN renal 52.7% | CAKI-1 renal 39.1% | A498 renal 20.2% | CCRF-CEM leukemia 28.3% | MOLT-4 leukemia 23%

CCNc1nc2c(cnn2C)c(=O)[nH]1
inactive: SK-MEL-2 melanoma 103% | EKVX NSCLC 99.4% | SN12C renal 103% | UO-31 renal 85.7% | TK-10 renal 104% | ACHN renal 107% | CAKI-1 renal 93.9% | A498 renal 97.1% | CCRF-CEM leukemia 93.9% | MOLT-4 leukemia 102%

CC(=O)N(C)c1ccc([N+](=O)[O-])cc1
inactive: SK-MEL-2 melanoma 92% | EKVX NSCLC 122% | SN12C renal 96.9% | UO-31 renal 104% | TK-10 renal 95.8% | ACHN renal 99.4% | CAKI-1 renal 107% | A498 renal 116% | CCRF-CEM leukemia 119% | MOLT-4 leukemia 75.9%

Cc1ccc(Cl)cc1N1C(=O)CC(Sc2ccccc2N)C1=O (stereo not given)
inactive: SK-MEL-2 melanoma 107% | EKVX NSCLC 104% | SN12C renal 96.8% | UO-31 renal 105% | TK-10 renal 114% | ACHN renal 94.2% | CAKI-1 renal 97.2% | A498 renal 103% | CCRF-CEM leukemia 93.8% | MOLT-4 leukemia 74.7%

c1ncc2[nH]cnc2n1
inactive: SK-MEL-2 melanoma 84.6% | EKVX NSCLC 126% | SN12C renal 97.1% | UO-31 renal 83.5% | TK-10 renal 103% | ACHN renal 95.1% | CAKI-1 renal 94.8% | A498 renal 79.1% | CCRF-CEM leukemia 88.7% | MOLT-4 leukemia 80.8%

Cc1cc(OCCO)cc(C)c1Cl
inactive: SK-MEL-2 melanoma 117% | EKVX NSCLC 142% | SN12C renal 98.9% | UO-31 renal 109% | TK-10 renal 123% | ACHN renal 116% | CAKI-1 renal 115% | A498 renal 102% | CCRF-CEM leukemia 96.3% | MOLT-4 leukemia 100%

COc1ccc(C(O)c2ccccc2)cc1 (stereo not given)
inactive: SK-MEL-2 melanoma 112% | EKVX NSCLC 101% | SN12C renal 104% | UO-31 renal 81.9% | TK-10 renal 101% | ACHN renal 106% | CAKI-1 renal 100% | A498 renal 102% | CCRF-CEM leukemia 106% | MOLT-4 leukemia 94.1%

Cc1cc(=O)[nH]c(NN=C2CCCC2)n1
inactive: SK-MEL-2 melanoma 107% | EKVX NSCLC 107% | SN12C renal 104% | UO-31 renal 91.2% | TK-10 renal 122% | ACHN renal 108% | CAKI-1 renal 100% | A498 renal 129% | CCRF-CEM leukemia 102% | MOLT-4 leukemia 101%

COS(=O)(=O)c1ccc(Br)cc1
inactive: SK-MEL-2 melanoma 95% | EKVX NSCLC 106% | SN12C renal 93.9% | UO-31 renal 86.2% | TK-10 renal 97.5% | ACHN renal 103% | CAKI-1 renal 115% | A498 renal 113% | CCRF-CEM leukemia 127% | MOLT-4 leukemia 129%

O=C(N/N=C\c1cc(Br)cc(Br)c1O)N/N=C/c1cc(Br)cc(Br)c1O
inactive: EKVX NSCLC 69.3% | SN12C renal 59% | UO-31 renal 31% | TK-10 renal 65.5% | ACHN renal 52.2% | CAKI-1 renal 41.4% | A498 renal 70.4% | MOLT-4 leukemia 36.4%
active: SK-MEL-2 melanoma -23.8% | CCRF-CEM leukemia 3.69%

C=CCOC(=O)C(=O)OCC=C
inactive: SK-MEL-2 melanoma 97.1% | EKVX NSCLC 132% | SN12C renal 101% | UO-31 renal 108% | TK-10 renal 95.1% | ACHN renal 100% | CAKI-1 renal 136% | A498 renal 119% | CCRF-CEM leukemia 90.7% | MOLT-4 leukemia 104%

CC(=O)c1ccc(C(C)(C)C)cc1
inactive: SK-MEL-2 melanoma 102% | EKVX NSCLC 106% | SN12C renal 97% | UO-31 renal 82.7% | TK-10 renal 105% | ACHN renal 97.7% | CAKI-1 renal 92.7% | A498 renal 123% | CCRF-CEM leukemia 88.4% | MOLT-4 leukemia 98.9%

CCOc1ccccc1/C=N/Nc1nc2ccccc2o1
inactive: SK-MEL-2 melanoma 91.3% | EKVX NSCLC 101% | SN12C renal 92.2% | UO-31 renal 86.5% | TK-10 renal 104% | ACHN renal 103% | CAKI-1 renal 110% | A498 renal 92.1% | CCRF-CEM leukemia 95.8% | MOLT-4 leukemia 81.7%

CCOc1ccc(Br)cc1/C=N\N=C\c1cc(Br)ccc1OCC
inactive: SK-MEL-2 melanoma 109% | EKVX NSCLC 107% | SN12C renal 102% | UO-31 renal 88.8% | TK-10 renal 111% | ACHN renal 104% | CAKI-1 renal 90.8% | A498 renal 141% | MOLT-4 leukemia 102%
active: CCRF-CEM leukemia -3.92%

CCOC(=O)Nc1cc2c(c(N)n1)N=C(c1ccccc1)CO2
inactive: SK-MEL-2 melanoma 19.1% | EKVX NSCLC 33.4% | SN12C renal 29.3% | UO-31 renal 21.3% | TK-10 renal 53.3% | ACHN renal 49.9% | CAKI-1 renal 24.2% | A498 renal 52% | CCRF-CEM leukemia 13.5% | MOLT-4 leukemia 15.7%

O=C(O)CCCCNC(=O)c1ccccc1
inactive: SK-MEL-2 melanoma 113% | EKVX NSCLC 103% | SN12C renal 115% | UO-31 renal 100% | TK-10 renal 101% | ACHN renal 115% | CAKI-1 renal 107% | A498 renal 91.4% | CCRF-CEM leukemia 110% | MOLT-4 leukemia 106%

N#C/C(=C\c1cc(O)c(O)c(O)c1)C(N)=O
inactive: SK-MEL-2 melanoma 123% | EKVX NSCLC 97.4% | SN12C renal 107% | UO-31 renal 110% | TK-10 renal 116% | ACHN renal 96.6% | CAKI-1 renal 93.6% | A498 renal 119% | CCRF-CEM leukemia 74% | MOLT-4 leukemia 73.1%

CC(=O)Oc1ccc(Br)cc1C(=O)O
inactive: SK-MEL-2 melanoma 99.8% | EKVX NSCLC 104% | SN12C renal 102% | UO-31 renal 81.8% | TK-10 renal 102% | ACHN renal 99.3% | CAKI-1 renal 95.8% | A498 renal 131% | CCRF-CEM leukemia 88.7% | MOLT-4 leukemia 101%

OC(c1ccccn1)C(O)c1ccccn1 (stereo not given)
inactive: SK-MEL-2 melanoma 108% | EKVX NSCLC 124% | SN12C renal 91.5% | UO-31 renal 89% | TK-10 renal 108% | ACHN renal 98.2% | CAKI-1 renal 116% | A498 renal 95.9% | CCRF-CEM leukemia 104% | MOLT-4 leukemia 95.1%

Cc1cc(C)c(CC(=O)O)c(C)c1
inactive: SK-MEL-2 melanoma 100% | EKVX NSCLC 98.3% | SN12C renal 113% | UO-31 renal 94.3% | TK-10 renal 106% | ACHN renal 102% | CAKI-1 renal 93.3% | A498 renal 84.4% | CCRF-CEM leukemia 103% | MOLT-4 leukemia 98.5%

CCCCC1C(=O)N(c2ccccc2)N(c2ccccc2)C1=O
inactive: SK-MEL-2 melanoma 98.7% | EKVX NSCLC 105% | SN12C renal 96.2% | UO-31 renal 90.4% | TK-10 renal 103% | ACHN renal 102% | CAKI-1 renal 103% | A498 renal 125% | CCRF-CEM leukemia 95.8% | MOLT-4 leukemia 107%

Oc1ccc2c(c1)OCC1(O)Cc3cc(O)c(O)cc3C21 (stereo not given)
inactive: SK-MEL-2 melanoma 65.7% | EKVX NSCLC 107% | SN12C renal 100% | UO-31 renal 58.9% | TK-10 renal 106% | ACHN renal 104% | CAKI-1 renal 85.5% | A498 renal 99.1% | CCRF-CEM leukemia 71.5% | MOLT-4 leukemia 316%

C[N+](C)(C)C(=O)c1ccccc1
inactive: SK-MEL-2 melanoma 98.6% | EKVX NSCLC 108% | SN12C renal 95.8% | UO-31 renal 85.9% | TK-10 renal 102% | ACHN renal 107% | CAKI-1 renal 99.9% | A498 renal 98% | CCRF-CEM leukemia 104% | MOLT-4 leukemia 103%

Nc1nc(N)c2cc(S(=O)(=O)c3cccc(C(F)(F)F)c3)ccc2n1
inactive: SK-MEL-2 melanoma 89.8% | EKVX NSCLC 44% | SN12C renal 33.7% | UO-31 renal 56% | TK-10 renal 72.6% | ACHN renal 38.4% | CAKI-1 renal 65.1% | A498 renal 78.4% | CCRF-CEM leukemia 45.8% | MOLT-4 leukemia 37.3%

CCOC(=O)C(CCC(C)C)C(=O)OCC
inactive: SK-MEL-2 melanoma 97.5% | EKVX NSCLC 99.3% | SN12C renal 109% | UO-31 renal 84.7% | TK-10 renal 86.8% | ACHN renal 101% | CAKI-1 renal 100% | A498 renal 91.3% | CCRF-CEM leukemia 99.9% | MOLT-4 leukemia 83.8%

Cc1nc2ccccc2c2nnc(SCC(=O)N(Cc3ccccc3)c3ccccc3)n12
inactive: SK-MEL-2 melanoma 51.2% | EKVX NSCLC 76.6% | SN12C renal 100% | UO-31 renal 89% | TK-10 renal 189% | ACHN renal 92.8% | CAKI-1 renal 71.3% | CCRF-CEM leukemia 85.4% | MOLT-4 leukemia 93.1%
active: A498 renal -16.6%

CCC(C)(O)c1ccc(C)cc1 (stereo not given)
inactive: SK-MEL-2 melanoma 98% | EKVX NSCLC 109% | SN12C renal 102% | UO-31 renal 91.4% | TK-10 renal 99.6% | ACHN renal 108% | CAKI-1 renal 104% | A498 renal 96.9% | CCRF-CEM leukemia 99.3% | MOLT-4 leukemia 95.6%

Nc1ccc(CC(=O)O)c(N)c1
active: CCRF-CEM leukemia -27.4%
inactive: SK-MEL-2 melanoma 113% | EKVX NSCLC 101% | SN12C renal 102% | UO-31 renal 89% | TK-10 renal 105% | ACHN renal 104% | CAKI-1 renal 89% | A498 renal 62.8% | MOLT-4 leukemia 101%
